# In paper PMC4336329 (PLoS ONE, 2015):
# Screen size: about 310,000 compounds; about 14,000 (4.5%) showed an effect of 50% or more. Effects have a minus sign here. The list comes from a sample in which strong results are over-represented; it also holds similar structures and randomly drawn compounds.
# Molecular target: human ether-à-go-go-related gene (hERG) potassium channel (human, UniProt Q12809)
# Experiment: primary screen, population patch clamp on CHO cells stably expressing hERG; higher = less effect of the substance
# 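Note: peak tail current of the secondary pulse compared with the same well before compound.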
# Sequence of human ether-à-go-go-related gene (hERG) potassium channel (Q12809 whole entry, looked up): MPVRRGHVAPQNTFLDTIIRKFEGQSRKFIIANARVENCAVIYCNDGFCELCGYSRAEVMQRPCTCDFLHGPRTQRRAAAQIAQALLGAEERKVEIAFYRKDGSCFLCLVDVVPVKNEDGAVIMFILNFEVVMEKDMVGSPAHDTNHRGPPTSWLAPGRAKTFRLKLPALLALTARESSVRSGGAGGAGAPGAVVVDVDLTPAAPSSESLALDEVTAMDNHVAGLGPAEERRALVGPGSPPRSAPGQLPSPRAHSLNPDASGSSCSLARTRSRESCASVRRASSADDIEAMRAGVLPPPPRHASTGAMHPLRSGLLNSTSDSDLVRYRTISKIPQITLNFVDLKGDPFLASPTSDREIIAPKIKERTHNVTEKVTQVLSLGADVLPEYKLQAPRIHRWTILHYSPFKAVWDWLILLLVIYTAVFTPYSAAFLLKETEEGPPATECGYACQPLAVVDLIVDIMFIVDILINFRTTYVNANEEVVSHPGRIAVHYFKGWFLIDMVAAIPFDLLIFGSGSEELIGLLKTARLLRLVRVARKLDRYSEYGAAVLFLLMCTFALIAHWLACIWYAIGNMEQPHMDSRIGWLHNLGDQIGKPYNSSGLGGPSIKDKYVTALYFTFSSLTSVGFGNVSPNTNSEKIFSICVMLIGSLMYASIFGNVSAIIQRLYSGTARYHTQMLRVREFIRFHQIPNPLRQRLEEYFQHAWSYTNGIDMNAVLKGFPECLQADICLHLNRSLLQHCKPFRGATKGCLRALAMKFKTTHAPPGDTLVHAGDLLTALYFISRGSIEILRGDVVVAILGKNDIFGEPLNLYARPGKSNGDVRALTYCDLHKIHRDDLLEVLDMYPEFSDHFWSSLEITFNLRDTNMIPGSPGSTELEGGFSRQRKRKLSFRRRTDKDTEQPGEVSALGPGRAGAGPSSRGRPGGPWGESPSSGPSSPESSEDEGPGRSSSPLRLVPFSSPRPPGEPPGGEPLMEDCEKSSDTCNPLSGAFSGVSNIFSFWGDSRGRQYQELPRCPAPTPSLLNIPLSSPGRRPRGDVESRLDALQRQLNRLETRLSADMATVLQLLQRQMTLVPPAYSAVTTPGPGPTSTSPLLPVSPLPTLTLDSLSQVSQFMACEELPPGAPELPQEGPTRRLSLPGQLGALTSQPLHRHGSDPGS
row,SMILES,"hERG current change (%, negative = inhibition) at 10uM [%]"
1,O=C(C[n+]1cc(Br)cc2ccccc21)c1ccc(Br)cc1.[Br-],-83.3
2,Cc1ccc(S(=O)(=O)NCc2ccccc2)cc1C(=O)NC1CCCCC1,15.9
3,CN(CC1CCCN(CCc2cccc(C(F)(F)F)c2)C1)C(=O)c1ccco1 (stereo not shown),-69.2
4,O=C(Nc1ccc(Cl)c(Cl)c1)N(CCCN1CCOCC1)Cc1cccnc1,-55.5
5,COc1cc(S(=O)(=O)N(Cc2cccnc2)Cc2ccco2)ccc1-n1cnnn1,-52.3
6,Cc1c(-c2ccccc2)c(=O)oc2ccc(O)cc12,13.8
7,NS(=O)(=O)c1ccc(NC(=O)CN2CCN(S(=O)(=O)c3ccc(F)cc3)CC2)cc1,7.15
8,Cn1c(SCC(=O)Nc2ccc(Br)cc2F)nnc1-c1ccco1,-26.7
9,Cc1cc(C)c(NS(=O)(=O)c2ccc3c(c2)NC(=O)C(C)C(=O)N3)c(C)c1 (stereo not shown),2.12
10,C/C(=N\NC(=O)c1ccc2c(c1)OCO2)c1ccc(O)cc1,13.1
11,COc1ccc(-c2c[n+]3c(n2-c2ccc(C)cc2)CCCCC3)cc1.[Br-],-48.2
12,CC1CCCN(CC(=O)Nc2ccc(S(=O)(=O)N3CCCC3)cc2)C1 (stereo not shown),1.82
13,Cc1cccc(NC(=O)CN2C(=O)c3ccccc3C2=O)c1C,0.742
14,CCN1CCN(c2nc(-c3ccccc3)nc3ccccc23)CC1,-63
15,O=c1[nH]c(=O)n(-c2ccc(Cl)cc2)c(O)c1C=NCCN1CCCCC1,2.13
16,OC(c1ccc2c(c1)OCO2)c1nccc2ccccc12 (stereo not shown),-1.04
17,Cc1cccnc1CN1CCN(Cc2nc(Cc3cccc(F)c3)no2)CC1,-29.5
18,COc1ccc(Cn2c(=S)[nH]c3cc(C(=O)N4CCCCC4)ccc3c2=O)cc1,13.3
19,O=[N+]([O-])c1ccc(N2CCN(C(=S)NCc3ccc(Cl)cc3)CC2)cc1,-8.05
20,COc1ccc(C(C)=O)cc1CSC(=N)N.Cl,9.4
21,O=C(CN1C(=O)c2cccc3cccc1c23)NCc1cccnc1,2.05

row,SMILES,"hERG current change (%, negative = inhibition) at 10uM [%]"
1,Nc1nonc1C(=O)NCCNC(=O)c1cccs1,-58.7
2,Br.COc1ccc(C(=O)Cn2c(=N)n(C)c3ccccc32)cc1,-28.8
3,COC(=O)C1=C(C(=O)OC)[C@@H]2N(C)c3ccc(OC)cc3[C@@]23C[C@@H](C(=O)OC)N(C(=O)c2ccc(Br)cc2)C3=N1,-17.7
4,N#Cc1ccc(C2=CC(=O)C[C@H](c3ccc4c(c3)OCO4)C2)cc1,-70
5,Cl.OC(COc1ccc(Br)cc1)CN1CCCC1 (stereo not shown),-24.3
6,Cn1cc(CN2CCCC(C(=O)Nc3cccc(-n4cccn4)c3)C2)cn1 (stereo not shown),-5.79
7,CC(C)(C)n1nnnc1C(c1cccnc1)N1CCN(C(=O)c2ccco2)CC1 (stereo not shown),-15.1
8,Fc1cccc(C2CCCCN2Cc2nc(C3CC3)no2)c1 (stereo not shown),13.3
9,C=CCn1c(SCC(=O)Nc2c(C)n(C)n(-c3ccccc3)c2=O)nc2scc(-c3ccccc3)c2c1=O,-56
10,CCOC(=O)N1CCN(C(=O)c2cccc(F)c2)CC1,-17.9
11,Cc1ccc(S(=O)(=O)N(C)c2ccccc2C(=O)Nc2c(F)cccc2F)cc1,3.31
12,c1cncc(-c2nc(NCc3ccco3)c3ccccc3n2)c1,-5.1
13,COc1ccc2[nH]c3c(=O)n(CCN4CCOCC4)cnc3c2c1,-2.38
14,O=S(=O)(c1ccc2c(c1)CCN2)N1CCOCC1,-2.2
15,CCN(CC)CCCNC(=O)C1CCN(c2ncnc3c2sc2cccc(F)c23)CC1,-50.2
16,O=C(COC(=O)CSc1ccc(F)cc1)NNC(=O)c1ccc([N+](=O)[O-])cc1,-30.2
17,CCCc1cc(C(=O)NCc2ccco2)no1,9.57
18,CN(Cc1ccccc1F)C(=O)c1ccc(NS(=O)(=O)c2ccc3[nH]c(=O)[nH]c3c2)cc1,6.14
19,CCOc1ccc(N(CC(=O)NCc2ccccc2)S(=O)(=O)c2ccc(C)cc2)cc1,4.04
20,COc1cccc(CNC(=O)C2CCN(c3ncnc4c3nc3n4CCCCC3)CC2)c1,16.7
21,CN1CCN(c2ccc(NC(=O)c3ccc(Cl)cc3)cn2)CC1,-53.1

row,SMILES,"hERG current change (%, negative = inhibition) at 10uM [%]"
1,Cc1oc(-c2ccc(Cl)cc2)nc1CS(=O)CC(=O)NCCCN1CCOCC1 (stereo not shown),-3.95
2,O=c1c2cc(N3CCOCC3)ccc2[nH]c(=S)n1CCCN1CCCC1,-4.98
3,Cc1ccc(S(=O)(=O)N2CCOCC2)cc1NC(=O)c1cc(-c2ccccn2)nc2ccccc12,-46.7
4,Cc1cc(OC(C)C(=O)NCC2CCC(C(=O)O)CC2)c2c(C)cc(=O)oc2c1 (stereo not shown),24.5
5,CCN1CCN(c2oc(COc3ccc(Cl)cc3)nc2C#N)CC1,-77
6,Cc1ccccc1OCC(=O)OCC(=O)NCc1cccs1,1.72
7,CCn1c(SCC(=O)Nc2cccc(NC(=O)c3ccco3)c2)nnc1-c1cccs1,-79.8
8,CC(C)(C)c1ccc(NC(=S)NCc2cccs2)cc1,4.35
9,CCCOc1ccc(N2C(=O)CC(NCCNc3ccc(S(=O)(=O)CC)cc3)C2=O)cc1 (stereo not shown),-59.9
10,COc1cccc(C=Nc2ccc(N3CCOCC3)cc2)c1O,17.9
11,O=C(NCc1ccc(Cl)cc1)C(=O)NCC(c1cccnc1)N1CCN(c2ccc(F)cc2)CC1 (stereo not shown),-45.5
12,COc1ccc(-c2cc(C(=O)NCCCN3CCOCC3)c3ccccc3n2)cc1OC,-7.5
13,CCN1CCN(CCCNC(=O)c2cc3cc4ccc(OC)cc4nc3o2)CC1,-17.1
14,CCOC(=O)c1cnc2ccc(C)cc2c1Sc1ccccc1C(=O)OC,-2.26
15,COCCN(C(=O)c1ccco1)c1nc(-c2ccccc2)cs1,4.36
16,O=C(/C=C/c1ccc(Cl)cc1)NC(=S)N1C[C@H]2C[C@H](C1)c1cccc(=O)n1C2,-53.1
17,CC(C)NC(=O)NC(=O)CSc1ncccn1,15.7
18,COc1cccc(S(=O)(=O)NC2CCN(C#N)C2)c1 (stereo not shown),9.23
19,CC(C)C[C@H](NC(=O)c1nc[nH]c1C(=O)N[C@@H](CC(C)C)C(=O)OCc1ccccc1)C(=O)OCc1ccccc1,16.2
20,COc1ccc(Nc2nc3[nH]c(=O)cc(O)c3s2)cc1,14.2
21,O=C(NC1CC1)C1=C[C@@H](c2coc3ccccc3c2=O)C[C@@H](OCCCCO)O1,-23.8

row,SMILES,"hERG current change (%, negative = inhibition) at 10uM [%]"
1,COCCNC(=O)CCCCCNS(=O)(=O)c1ccc(C)cc1,8.18
2,O=C(Nc1ccccc1)C1=C[C@H](c2csc3ccccc23)C[C@H](OCCCCO)O1,-5.71
3,COc1ccccc1N(Cc1ccccc1)S(=O)(=O)c1cccc(C(=O)Nc2ccccn2)c1,10.5
4,COc1cccc(CC(=O)Nc2cc(S(=O)(=O)N3CCCCC3)ccc2C)c1,-15.9
5,CC1CCN(C(=O)C2CCCN(S(=O)(=O)c3cccc4nsnc34)C2)CC1 (stereo not shown),-27.8
6,O=C(NC(NC(=O)c1c(F)cccc1F)c1ccc([N+](=O)[O-])cc1)c1c(F)cccc1F,-43.8
7,COCCn1c(SCC(=O)Nc2ccccc2OC)nc2ccccc2c1=O,-40.1
8,O=c1cc[nH]c2c1ccc1cccnc12,21.5
9,CCOc1cc(CNc2nn[nH]n2)ccc1OCC(=O)NC(C)(C)C,13.2
10,Cc1cc(C)cc(N2CCCC2=O)c1,16.3
11,O=C(COc1cc(Cl)c(Cl)cc1Cl)NCCN1CCOCC1,-7.1
12,NC(=O)COC(=O)c1c2c(nc3ccccc13)CCCC2,-53.3
13,S=c1[nH]nc(CSCc2ccccc2Cl)n1-c1ccccc1,0.868
14,O=C(NCC(c1cccnc1)N1CCN(c2ccc(F)cc2)CC1)C1CCCCC1 (stereo not shown),-45.5
15,CC1CC(C)CN(C(=O)COC(=O)c2ccc3c(c2)C(=O)N(Cc2ccco2)C3=O)C1 (stereo not shown),-68.7
16,Cc1ccccc1C(=O)NC1CCN(Cc2ccccc2)CC1,-29.1
17,Cl.O=C(c1ccco1)N(CCCN1CCOCC1)c1nc(-c2ccc(F)cc2)cs1,-29.4
18,Cc1ccc(CSc2ccc(S(=O)(=O)N3CCOCC3)cn2)cc1,-10.2
19,Br.C=CCn1c(=N)n(CC(=O)OCC)c2ccccc21,5.36
